Measurements from PubChem BioAssay AID504465 (National Center for Advancing Translational Sciences (NCATS), 2011).
Among all 2,100 compounds or so, about 210 (10%) were called active. Roughly 53% stayed inconclusive and do not appear here. Calls follow the shape of the dose curve; as a rule, active = well fitted inhibition curve with a large enough effect; inconclusive = small, poorly fitted or top-dose-only effect, or effect the other way; inactive = no such curve, though single readings can be large or run the other way. This is one part of the list.

Assay: IN Cell qHTS Assay for Inhibitors of the mTORC1 Signaling Pathway in MEF (Tsc2-/-, p53-/-) Cells: Sytravon; also: nearly all actives have a fitted effect of over 60% in size
Conditions: phospho-rpS6 immunofluorescence, 24 h; series mostly up to 38.3 µM; activity, negative = inhibition: at the top concentration
Procedure, shortened: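 Immunofluorescence of rpS6 phosphorylation (Ser235/236) in mouse embryonic fibroblasts lacking Tsc2 and p53, after 24 h compound exposure; Hoechst-normalized signal imaged, each well scored as % active cells relative to rapamycin (7.5 nM) and DMSO controls.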
Potency is read from the fitted curve at half-maximal effect.

activity, negative = inhibition, inactive:
COc1cccc(C2CC(=O)Nc3cc4c(cc32)OCCO4)c1OC (stereo unspecified) -21.4%, COc1ccc(C(=O)NC(c2ccccc2Cl)c2cc(Cl)c3cccnc3c2O)cc1 (stereo unspecified) 0%, CCCN1CCN(c2ncnc3sc(C(=O)Nc4ccc(OC(F)(F)F)cc4)c(C)c23)CC1 -14.8%, O=C1Nc2ccccc2Oc2cc(Oc3ccccc3)ccc21 -19.3%, CCc1ccc2c(c1)-c1ccccc1S(=O)(=O)N2CC(=O)N1CCC(C)CC1 -6.77%, COc1cccc(C2=CC(c3cc(Br)ccc3F)n3nnnc3N2)c1 (stereo unspecified) 0%, Cc1ccc(CN(Cc2ccco2)C(=O)COc2c(C)cc(C)cc2C)cc1 -17%, CCn1cc2nc(SCC(=O)Nc3cccc(Cl)c3C)n(Cc3ccc(Cl)cc3)c(=O)c2n1 -2.07%, CCC1=Nc2cc(C(=O)NCC(C)c3ccccc3)ccc2Sc2ccc(C)cc21 (stereo unspecified) 3.53%, COc1cccc(OCc2nc3ccccc3n2CCOc2ccc(C)cc2)c1 -0.601%, COc1cccc(-n2c(SCc3cccc(C)c3)nc3c([nH]c4ccccc43)c2=O)c1 -10.7%, COc1ccc(NC(=O)c2cc3c(=O)n(Cc4ccco4)ccc3nc2C)cc1 0.892%, COc1ccccc1N1CCN(CC(O)COc2ccc(C)cc2C(C)(C)C)CC1 (stereo unspecified) 15.3%, COc1ccccc1CN1CCC(CNC(=O)c2cnn(-c3ccccc3Cl)c2C2CCN(C(=O)OC(C)(C)C)CC2)CC1 -15.8%, CC(=O)c1cccc(NS(=O)(=O)c2ccc3[nH]c4c(c3c2)CCCCC4)c1 1.08%, COc1cc(C2CC(=O)c3c([nH]c(C(=O)OC4CCCCC4)c3C)C2)cc(OC)c1OC (stereo unspecified) -21.9%, O=C(NCCCc1nc2ccccc2n1Cc1ccc(Cl)cc1)c1ccco1 -10.8%, Cc1cc(C)cc(-n2c(SCC(N)=O)nc3c([nH]c4ccccc43)c2=O)c1 -14.5%, CN(C)C(=O)c1c(NC(=O)c2ccccc2F)sc2c1CCCC2 3.93%, COc1cccc(NC(=O)C2CCC(CNS(=O)(=O)c3csc(C(N)=O)c3)CC2)c1 (stereo unspecified) 1.3%, Oc1ccccc1-c1nc(-c2cccs2)c(-c2cccs2)[nH]1 -1.5%, Cc1ccc(Cn2c(=O)n(CCCCC(=O)NCc3ccccc3Cl)c(=O)c3ccccc32)cc1 -34.5%, COc1ccc(CNC(=O)c2cc(-c3ccc(Br)s3)nc3ccccc23)c(OC)c1 -13.5%, Cc1ccc(-c2nc3scc(CCNC(=O)c4cccc(Br)c4)n3n2)cc1 0%, CCCc1ccc(C2Sc3ccccc3NC3=C2C(=O)c2ccccc23)cc1 (stereo unspecified) -13.1%, CC(=O)c1c(C)oc2ccc(N(C(=O)c3ccncc3)S(=O)(=O)c3ccc(F)cc3C)cc12 -30.3%, COc1ccc(-c2nc(SCC(=O)Nc3ccc4c(c3)OCCO4)c(-c3ccc(F)cc3)[nH]2)cc1 -6.12%, Cc1cccc(Cc2c(C)nc3nc(SCC(=O)NCc4ccc(F)cc4)nn3c2C)c1 -21.1%, COc1ccc(NC(=O)c2sc3nc(-c4ccc(OC)cc4)cc(C(F)(F)F)c3c2N)cc1 15.3%, CCCCC(=O)OC1=C(C(=O)c2ccccc2)N(CCC)S(=O)(=O)c2ccccc21 -13.9%, CCN(CC)S(=O)(=O)c1ccc2c(c1)N(CC(=O)NCCCN1CCN(c3cc(C)ccc3C)CC1)C(=O)CO2 0%, CCc1ccc(CNC(=O)Cn2nc(-c3ccc(C)cc3)ccc2=O)cc1 6.25%, Cc1ccc(-c2nc(N3CCCC(C)C3)c3ccccc3n2)cc1 (stereo unspecified) 17.8%, CCOc1ccc(-n2c(-c3ccccc3)c(C)n3c4c(=O)n(C)c(=O)n(C)c4nc23)cc1 -5.32%, O=C(NCCc1ccccc1Cl)c1ccc2c(=O)n(-c3ccccc3)c(=O)[nH]c2c1 -43.6%, Cc1ccc(N2CC(C(=O)NCCS(=O)(=O)N3CCN(c4ccccc4F)CC3)CC2=O)cc1 (stereo unspecified) 1.3%, CCSc1ncc(Cl)c(C(=O)Nc2ccc(S(=O)(=O)N3CCCCC3CC)cc2)n1 (stereo unspecified) -7.02%, Cc1ccc(C)c(NC(=O)CSc2cn(CC(=O)N3CCCC3)c3ccccc23)c1 -2.42%, COc1ccc(OC)c(NC(=O)Cn2c(=O)n(Cc3ccccc3)c(=O)c3ccccc32)c1 -2.9%, Clc1cccc(CSc2ccc(-c3cccs3)nn2)c1 -10%, COC(=O)c1c(C)oc2ccc(N(C(=O)c3ccncc3)S(=O)(=O)c3cc(C)ccc3C)cc12 -26.3%, CCOC(=O)CN1C(=O)C(O)(CC(=O)c2cc(OC)ccc2OC)c2ccccc21 (stereo unspecified) 46%, COc1cc(NC(=O)Cn2ccc3ccccc3c2=O)cc(OC)c1OC -20.1%, O=C(Nc1nnc(SCc2cc(=O)c3ccccc3[nH]2)s1)c1ccccc1 -6.25%, CCC(C)NC(=O)c1cc(Sc2cccc(Cl)c2)nc2ccccc12 (stereo unspecified) 6.25%, Cc1cccc(C)c1Nc1c(-c2ccsc2)nc2cccc(C)n12 -13%, COc1ccc(/C=C/c2nc(C#N)c(NC3CCCCC3)o2)cc1OC -11.3%

Potency, active:
Cc1ccccc1OCC(O)Cn1c(=N)n(CCN2CCCCC2)c2ccccc21 (stereo unspecified) 5850 nM, CC(C)(C)C1CCc2c(sc(NC(=O)c3cccc(Cl)c3)c2C(N)=O)C1 (stereo unspecified) 7360 nM, COc1cc(C(=O)n2nc(C)c(Sc3ccc(Cl)cc3)c2C)cc(OC)c1OC 11700 nM, CCn1c(=N)n(CCOc2ccc(Br)cc2)c2ccccc21 6560 nM, CCS(=O)(=O)c1ncc(Cl)c(C(=O)Nc2ccc(S(=O)(=O)N(C)c3ccccc3)cc2)n1 927 nM, CCN(c1ccccc1)S(=O)(=O)c1ccc(NC(=O)c2nc(S(C)(=O)=O)ncc2Cl)cc1 2070 nM, CCS(=O)(=O)c1ncc(Cl)c(C(=O)Nc2ccccc2)n1 2610 nM, CCCCn1c(=N)n(CCOc2ccccc2OC)c2ccccc21 6560 nM, CCNC(=O)c1c(NC(=O)c2nc(S(=O)(=O)CC)ncc2Cl)sc2c1CCCC2 2070 nM, Cc1cccc(-n2nnnc2S(C)(=O)=O)c1 1470 nM, COc1cccc(-c2nnc3sc(CN4CCCCC4)cn23)c1 14700 nM, CN(c1ccccc1)S(=O)(=O)c1ccc(NC(=O)c2nc(S(C)(=O)=O)ncc2Cl)cc1 736 nM, CCCS(=O)(=O)c1ncc(Cl)c(C(=O)Nc2c(C(=O)Nc3ccccc3)oc3ccccc23)n1 2070 nM, N=c1n(CCN2CCCCC2)c2ccccc2n1CC(O)COc1ccc(Cl)cc1Cl (stereo unspecified) 2610 nM
